Compound activity deposited in PubChem by National Center for Advancing Translational Sciences (NCATS).
BAZ2B inh = BAZ2B (human) inhibition; Q9UIF8; AlphaScreen BAZ2B-H3K14Ac peptide displacement; Potency, µM (series often up to 114 µM), for inactives: at the top dose activity change, negative = inhibition, actives largely listed as inhibitors; hit rate 4.4% among 360,000; AID 504333; further: on the % scale 0 is the no-effect control and ±100 the full control effect; nearly all actives have a fitted effect of over 60% in size
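Compounds, titrated to a top concentration of 110 uM, were incubated 30 min at room temperature with preformed BAZ2B/acetyl-K14 H3 peptide complex (50 nM each). Proximity signal was measured by AlphaScreen after 20 min with beads.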
HP1b chromo inh = inhibitors of HP1-beta chromodomain binding to methylated histone tails | AlphaScreen HP1-beta / biotin-H3K9me3 peptide binding | hit rate 0.56% among 390,000 | Potency, µM (series often up to 114 µM), for the others: at the top dose activity change, negative = inhibition, usual class: inhibitors | AID 540317; further: nearly all actives have a fitted effect of over 70% in size
Target sequence (P83916 whole entry, looked up): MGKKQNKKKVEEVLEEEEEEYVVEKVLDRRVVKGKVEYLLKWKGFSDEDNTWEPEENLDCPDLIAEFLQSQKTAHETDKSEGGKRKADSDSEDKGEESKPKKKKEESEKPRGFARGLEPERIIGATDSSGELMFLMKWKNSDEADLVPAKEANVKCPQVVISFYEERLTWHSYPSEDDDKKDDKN
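Compound inhibition of the preformed complex between 50 nM HP1-beta and 50 nM biotinylated H3K9me3 peptide was read by AlphaScreen. Buffer was PBS pH 7.4 with 0.01% Tween-20. Incubations ran 30 min at room temperature, with 10 ug/mL donor/acceptor beads.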
G9a block = G9a (human) methyltransferase inhibition. Potency, µM (highest dose often 102 µM), for the others: at the highest dose activity, negative = inhibition, hits mostly inhibitors. G9a H3K9 monomethylation, AlphaScreen, 2 h. Q96KQ7. hit rate 8.8% among 350,000; further: on the % scale 0 is the no-effect control and ±100 the full control effect; nearly all actives have a fitted effect of over 75% in size
Target sequence (Q96KQ7 913-1193 limits assumed): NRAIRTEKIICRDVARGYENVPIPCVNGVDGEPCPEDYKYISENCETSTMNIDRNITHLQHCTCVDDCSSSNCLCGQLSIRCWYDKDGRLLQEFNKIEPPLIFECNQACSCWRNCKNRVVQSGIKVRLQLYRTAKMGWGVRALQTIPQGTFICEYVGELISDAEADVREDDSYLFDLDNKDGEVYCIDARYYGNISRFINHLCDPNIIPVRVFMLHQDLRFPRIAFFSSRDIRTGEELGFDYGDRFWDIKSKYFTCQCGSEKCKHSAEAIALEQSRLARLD
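AlphaScreen read-out: biotin-H3K9 peptide (500 nM) methylation by 20 nM enzyme with 20 uM SAM, 2 h at room temperature after 15 min compound preincubation; anti-monomethyl H3K9 antibody plus donor/acceptor beads, 10 min dark.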
JMJD2A Tudor inh = inhibitors of human JMJD2A Tudor domain; O75164; AlphaScreen JMJD2A-Tudor / H3K4me3 peptide binding; Potency, µM (top dose mostly 114 µM), inactives show at the top dose activity change, negative = inhibition, most hits filed as inhibitors; hit rate 4.4% among 390,000; AID 504339; further: on the % scale 0 is the no-effect control and ±100 the full control effect; nearly all actives have a fitted effect of over 50% in size
Sfp PPTase inh = blocks B. subtilis Sfp PPTase activity; Biochemical Sfp PPTase activity, qHTS; hit rate 3.5% among 310,000; Potency, µM, inactives show largest response in the series, negative = inhibition, usual class: inhibitors; AID 1490;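 further: the enzyme is Sfp with the accession as filed and its product quenches rhodamine fluorescence; 0% = enzyme reaction without inhibitor and -100% = no enzyme wells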
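After 15 min at room temperature with compound, 15 nM Sfp received 5 uM rhodamine-CoA plus 12.5 uM BHQ-2-ybbR (50 mM Hepes pH 7.6, 10 mM MgCl2). Rate came from the fluorescence difference over 30 min, ex 525/em 598 nm.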
* = called active by the depositor; ? = inconclusive; / = no result given; [ ] = dose if it differs, or a comment. Shown are actives, neighbours in structure and some others; about 12% of the full set was active somewhere. The call rests on the fitted dose curve; in most records, active means well fitted curve in the direction sought with a large enough effect; inconclusive means small, poorly fitted or top-dose-only effect, or another doubt; inactive means no such curve, though single readings can be large; an effect the other way counts as inactive or inconclusive. Potency means the concentration at half of the fitted maximal effect.

SMILES	BAZ2B inh	HP1b chromo inh	G9a block	JMJD2A Tudor inh	Sfp PPTase inh
O=C(COC(=O)c1ccc(OC(F)(F)F)cc1)Nc1ncccn1	/	-13%	/	56µM*	/
O=C(NC(=S)Nc1ccc(N2CCOCC2)cc1)c1cccs1	?	-11%	/	?	?
O=C(NC(c1ccccc1)C(Cl)Cl)c1ccccc1 (stereo not given)	-4%	23%	13%[59 µM]	0%	10%
COc1cc(/C=N/NC(=O)c2ccncc2)ccc1OCC(=O)Nc1ccc(C)c(C)c1	-8%	15%	-3%	-1%	5%
CCc1ccc(Nc2nnc(SCC(=O)Nc3sccc3C(N)=O)s2)cc1	?	0%	11µM*	-33%	-15%
Brc1ccc(-c2nc3ccccn3c2Nc2ccc3c(c2)OCCO3)o1	/	9%	?	-18%	/
O=C(O)[C@H]1Cc2ccccc2CN1S(=O)(=O)c1ccc(F)cc1	-2%	31%	-7%	-6%	27%
COc1cc(C(C2C(=O)CC(C)(C)CC2=O)C2C(=O)CC(C)(C)CC2=O)ccc1OC(C)=O	/	47%	/	6%	/
CC(C)OC(=S)N/C(=N\S(=O)(=O)c1ccccc1)c1ccccc1	0%	-5%	11µM*	-34%	14µM*
COc1ccc(C)cc1NC(=O)c1ccc(CN2CCN(c3ccccc3)CC2)cc1	?	-9%	50µM*	?	-12%
CC(C)CCSc1cc(NCCO)c([N+](=O)[O-])c2nonc12	-33%	22%	50µM*	-31%	-13%
Cc1csc(NC(=O)CCCNC(=O)c2ccc(Cl)cc2)n1	-1%	25%	-5%[12.7 µM]	-16%	/
Cc1sc2nc3n(c(=O)c2c1C)CCCCC3	-2%	9%	-1%[59 µM]	-4%	19%
Cc1c(S(=O)(=O)c2ccccn2)c(N)n(Cc2ccccc2)c1C	-35%	5%	14µM*	?	3%
Cc1ccc(NC(=O)COC(=O)COc2cccc3c2OC(C)(C)C3)cc1C	-15%	25%	13%	-4%	8%
CCn1cc2c(n1)-c1c(oc(C(=O)Nc3ccc(Br)cc3F)c1C)CC2	-8%	23%	-9%[59 µM]	-14%	/
OCCOCCn1c(-c2ccccc2)nc(=S)c2c1CCCC2	6%	20%	50µM*	-10%	?
Cc1ccc(/C=N/Nc2cc(C)nc(NCc3ccccc3)n2)cc1	?	-13%	32µM*	?	16µM*
Cc1nnc(SCC(=O)N2CCN(C(=O)c3ccco3)CC2)n1C	3%	55%	?	10%	/
O=C(NC(=S)Nc1ccccc1N1CCCC1)c1ccco1	40µM*	?	/	?	32µM*
CC(Nc1cccc2ccccc12)C(=O)N/N=C/c1ccc([N+](=O)[O-])cc1 (stereo not given)	?	?	?	?	32µM*
Cc1cc(C)c(C#N)c(SCC(=O)N2CCCCC2)n1	0%	7%	14µM*	?	32µM*
Cc1c(O)ccc(C(=O)CN2CCN(c3ccc(F)cc3)CC2)c1O	-35%	-5%[57 µM]	45µM*	-33%	10%
COc1ccc(S(=O)(=O)n2nc(C)c(S(=O)(=O)N3CCCCCC3)c2C)cc1OC	-13%	10%[57 µM]	-22%[59 µM]	?	/
CC(C)(C)c1ccc(/C=C/C(=O)c2ccc(NC3=NCCCS3)cc2)cc1	?	-16%	40µM*	?	?
SMILES	BAZ2B inh	HP1b chromo inh	G9a block	JMJD2A Tudor inh	Sfp PPTase inh
CCc1c(O)nc(SCC(=O)Nc2ccc3c(c2)CCC3)[nH]c1=O	?	17%	-18%	-18%	6%
O=C(CSc1ncccn1)NC(=O)Nc1ccc2c(c1)OCCO2	-16%	46%	45µM*	-1%	5%
CCS(=O)(=O)N1Cc2ccccc2CC1C(=O)N1CCN(c2ccccc2)CC1 (stereo not given)	50µM*	?	2%[2.33 µM]	25µM*	-4%
CCOc1cc(C(=S)N2CCOCC2)ccc1OC(=O)/C=C/c1ccc(OC)c(OC)c1	?	-11%	?	-17%	-22%
CCOc1ccc(-n2c(=O)c3c4c(sc3n(CC(=O)NCCCOC)c2=O)CCCCC4)cc1	0%	3%	-29%	-4%	22%
COc1cc(CC(=O)NNC(=O)c2cccs2)cc(OC)c1OC	/	31%	/	-6%	/
COc1ccccc1C(=O)Nc1nnc2n1CCS2	-14%	12%[57 µM]	11µM*	?	/
CCCn1c(CN2CCN(c3ccc(OC)cc3)CC2)nc2c1c(=O)[nH]c(=O)n2C	-15%	23%	25µM*	-20%	/
COc1ccc(N2CCN(CCCNC(=O)c3nnc(Cc4ccccc4Cl)o3)CC2)cc1	35µM*	?	13µM*	50µM*	/
CN(CC(=O)Nc1cccc(F)c1)C(=O)c1cc(=O)[nH]c2ccccc12	10%	35%	8.9µM*	-5%	/
COc1ccc(CN2CCN(c3ncccn3)CC2)c(C)c1C	56µM*	?	4.5µM*	18µM*	-21%
COc1ccc(C2CC2/C(=N/O)c2ccccc2)cc1 (stereo not given)	-3%	?	20%	14µM*	0%
CCOc1ccc2nc(SCC(=O)NC(=O)NCc3ccco3)[nH]c2c1	?	6%	50µM*	-20%	-6%
COc1cc2c(cc1OC)CN(CC(=O)Nc1ccc(S(=O)(=O)N(C)C)cc1)CC2	/	-3%	8%	-28%	2%
Cc1nnc(C)n1/N=C/C=C/c1ccccc1	0%	6%	3%	-14%	20%
Cc1cccc(N2CCN(Cc3nnc(-c4cccc(Br)c4)o3)CC2)c1C	11%	28%	10%[59 µM]	0%	/
CC(C)NC(=S)NNc1nc2ccccc2s1	-34%	50µM*	2.2µM*	45µM*	2.5µM*
CCOCC(O)CNc1ccccc1 (stereo not given)	10%	24%	-7%[59 µM]	-4%	-1%
O=C(CN1CCN(c2ccccc2F)CC1)c1ccc2cc[nH]c2c1	4%	32%	25µM*	-31%	-11%
N#CC(C#N)=C1c2cc(S(=O)(=O)NCCO)ccc2-c2ccc(S(=O)(=O)NCCO)cc21	-17%	66%	/	-9%	56µM*
O=C(O)C1Cc2ccccc2CN1C(=O)c1ccccc1 (stereo not given)	0%	22%	?	-29%	13%
Cc1c(CNCCC2=CCCCC2)c(C(=O)O)c(C)n1Cc1ccccc1	-37%	12%	50µM*	-21%	11%
COc1ccc(C(C)NC(=S)NC2CCCC2)cc1OC (stereo not given)	-6%	2%	18µM*	-14%	-8%
CCNC(=O)CSc1nc2ccccc2c(=O)n1OC	0%	19%	79µM*	8%	-2%
